Experimental data taken from PubChem BioAssay (NCI).
The panel holds about 83,000 compounds, 20% with a hit somewhere; the sample as a whole holds those more often.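 Results are percent growth after 48 hours of single-concentration exposure. 100 means growth as in untreated cells, lower positive values show inhibition; negative values down to -100 show cell death.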 Values without a mark were called inactive. Active and inactive are the calls of the source. How the source made its calls: active means growth percent below 10; inactive means the rest.

Key:
Assay in all cases: NCI-60 one-dose screen, 48 h (100 = growth as untreated, 0 = no growth, -100 = all killed)
Conditions in all cases: 10 µM unless noted
[1] = test system: NCI-H226 lung
[2] = test system: NCI-H322M lung
[3] = test system: HOP-62 NSCLC
[4] = test system: HOP-92 NSCLC
[5] = test system: NCI-H522 lung
[6] = test system: A549/ATCC NSCLC
[7] = test system: 786-0 renal
[8] = test system: COLO 205 colon
[9] = test system: DU-145 prostate
[10] = test system: K-562 leukemia
[11] = test system: MALME-3M melanoma
[12] = test system: MDA-MB-231 breast
[13] = test system: RXF 393 renal
[14] = test system: SF-268 CNS
[15] = test system: SF-295 CNS
[16] = test system: SF-539 CNS
[17] = test system: UACC-257 melanoma
[18] = test system: M14 melanoma
[19] = test system: NCI-H460 lung

Structure (SMILES)	growth [1]	growth [2]	growth [3]	growth [4]	growth [5]	growth [6]	growth [7]	growth [8]	growth [9]	growth [10]	growth [11]	growth [12]	growth [13]	growth [14]	growth [15]	growth [16]	growth [17]	growth [18]	growth [19]
Cc1cc(N2CCCCC2)nc(N(CCCNc2ccnc3cc(Cl)ccc23)Cc2ccco2)n1	57.1%	19.6%	8.53% (active)	-6.02% (active)	49.9%	18.4%	24.2%	-35.3% (active)	39%	3.78% (active)	-5.59% (active)	21.8%	19.6%	44%	20.3%	-36.5% (active)	49.4%	-74.4% (active)	
COc1ccc2[nH]cc(-c3nc(-c4c[nH]c5ncccc45)cs3)c2c1		44.5%	53.5%	25.9%	31.3%	22.4%	16.2%	-10.2% (active)	47.1%	18.3%		39.1%	1.36% (active)	58.8%	10.6%	25.2%	-57% (active)	16.1%	21.8%
COc1cc(C(=O)/C=C/c2cc(-c3ccc4c(c3)OCO4)n[nH]2)cc(OC)c1OC	38.1%	19.3%	-22.7% (active)	73%	17.4%	28.8%	12.8%	32.3%	0.359% (active)	-17% (active)	68.5%	30.6%	1.1% (active)	-8.16% (active)		-51.9% (active)	76.5%	81.4%	-55.2% (active)
CN(C)c1ccc(C(=O)c2ccc(N(C)C)c(N)c2)cc1N	75.6%	49.3%	53%	91%	49.2%	56%	42.4%	21.3%	6.99% (active)	21.4%	34.2%	55.8%		43.6%	21.9%	3.19% (active)	77.3%	13%	13.5%
CC(=O)c1c(C)[nH]c(-c2nc3ccc(N4CCN(C)CC4)cc3[nH]2)c1-c1ccc(OCC2CCOCC2)cc1	44.4%	41.1%	24.7%	37%	37.6%	33.2%	35.6%	3.57% (active)	63.4%	22.4%	20.7%	37.4%	31.1%	54.3%	43.3%	40.2%	30.8%	34.5%	49.6%
N=C(N)N=Nc1ccc(O)cc1	73.5% [100 µM]	80.2% [100 µM]	76.9% [100 µM]	84% [100 µM]	37.7% [100 µM]	93.3% [100 µM]	28.9% [100 µM]	57.2% [100 µM]	80.4% [100 µM]	17% [100 µM]	85.2% [100 µM]	103% [100 µM]	20.8% [100 µM]	77.5% [100 µM]	8.54% [100 µM] (active)	15.2% [100 µM]	95.6% [100 µM]	81.6% [100 µM]	84.1% [100 µM]
CC(Cc1ccco1)C(=O)NC(N)=O (stereo not given)	95.8%	99.2%	106%	109%	97.4%	91.9%	103%	120%	109%	110%	103%	110%	96.7%	104%	94.6%	97.8%		101%	107%
Cc1c(C)c2c(c(C)c1NC(=O)CCCCCCC(=O)O)CCC(C)(CCCC(C)CCCC(C)CCCC(C)C)O2 (stereo not given)	95.2%	91.7%	109%	82%	52%	20.4%	75.2%		86.1%	39.2%		101%	98.9%	78.3%	71.4%	89.9%	95.2%	82.7%	69.7%
Cn1cc(-c2nc(-c3c[nH]c4ncccc34)cs2)c2cc(Cl)ccc21	81.8%	47.8%	86%	40.4%	52.2%	43%	46.2%		54.4%	9.43% (active)		55.3%	63.4%	65.4%	24.4%	71.7%	56%	42.2%	47%
COC(=O)[C@]12CC[C@@H](C)[C@H](C)[C@@H]1C1=CC[C@@H]3[C@@]4(C)C[C@@H](O)[C@H](O)[C@@](C)(CO)C4=CC[C@@]3(C)[C@]1(C)CC2	-47.4% (active)	-84.7% (active)	-61% (active)	-77.6% (active)	-2.22% (active)	-14.1% (active)	-74.1% (active)	-76.7% (active)	-41.4% (active)	-22.8% (active)	-74.8% (active)	-63.7% (active)	-88.3% (active)	-49.2% (active)	-83.3% (active)	-89.9% (active)		-68.1% (active)	-63.4% (active)
CN(C)c1ccc(N=C2C=CC(=O)C=C2)cc1	95.1%	75%	107%	77.5%	72%	102%	98.4%		112%	64.2%	85.8%	46.4%		101%	95.1%	65%	119%	95.6%	97.1%
Cn1cc(-c2csc(-c3cn(CCN)c4ccccc34)n2)c2cccnc21	66.4%	70.9%	40.1%	37.6%	65.8%		46.7%	20.7%	75.6%	-44.3% (active)	68.2%	45.7%	70.9%	64.4%	58.6%	47.9%	78.1%	43.4%	24.8%
CC(=O)OCCCCCCn1c2ccccc2c2c3c(c4c5ccccc5n(C)c4c21)C(=O)N(O)C3=O	63.7%	77.4%	58.7%	101%	50.4%	94.5%	88%	70.1%	89.9%	59.7%	115%	64.5%	100%	70.2%	91.5%	94.3%		65.4%	48.1%
Nc1ccc(Br)cn1	99.9%	104%	101%	89.4%	95.4%	103%	106%	113%	112%	117%		99.3%	108%	110%	114%	99.1%	106%	98.6%	106%
COc1cc(-c2cc(-c3nc4cc(Cl)c(Cl)cc4[nH]3)[nH]n2)cc(OC)c1OC	38%	92.3%	80.6%	61.2%	45.8%	69.5%	87.4%	46.8%	92.5%	17.5%	46.4%	74%	70.6%	96.5%		77.8%	88%	62.3%	69.7%
O=C1c2cccc3cccc(c23)C(=O)N1CC#Cc1ccc2c3c(cccc13)C(=O)N(CCO)C2=O	91.9%	94.9%	84.5%	86.4%	92%		98.1%	118%	88.6%	95.1%	100%	66.9%	85.1%	78.9%	98.7%	90.8%	94.2%	84.8%	
